# Assay results: publication PMC5540273 (PLoS ONE, 2017)
# How the values were obtained:
# Settings in all cases: concentration: 1 μM, replicates: in singlicate; n = 1
# ASK2 = tested on: T1, ASK2
# T1 construct: gene MAP3K6
# AURKA = tested on: AURKA
# AURKB = tested on: AURKB
# AURKC = tested on: AURKC
# AXL = tested on: AXL
# BIKE = tested on: T2, BIKE
# T2 construct: gene BMP2K
# BLK = tested on: BLK
# BMPR1A = tested on: BMPR1A
# BMPR1B = tested on: BMPR1B
# BMPR2 = tested on: BMPR2
# BMX = tested on: BMX
# BRAF = tested on: BRAF
# BRK = tested on: T3, BRK
# T3 construct: gene PTK6
# BRSK1 = tested on: BRSK1
# BRSK2 = tested on: BRSK2
# BTK = tested on: BTK
# BUB1 = tested on: BUB1
# CAMK1B = tested on: CAMK1B
# CAMK1D = tested on: CAMK1D
# CAMK1G = tested on: CAMK1G
# 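Note: KINOMEscan kinase panel screen.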
Structure (SMILES),%Inh (ASK2) [%],%Inh (AURKA) [%],%Inh (AURKB) [%],%Inh (AURKC) [%],%Inh (AXL) [%],%Inh (BIKE) [%],%Inh (BLK) [%],%Inh (BMPR1A) [%],%Inh (BMPR1B) [%],%Inh (BMPR2) [%],%Inh (BMX) [%],%Inh (BRAF) [%],%Inh (BRK) [%],%Inh (BRSK1) [%],%Inh (BRSK2) [%],%Inh (BTK) [%],%Inh (BUB1) [%],%Inh (CAMK1B) [%],%Inh (CAMK1D) [%],%Inh (CAMK1G) [%]
NCCCC(NC(=O)c1cc(Br)c(-c2ccnc3[nH]ccc23)s1)c1ccccc1.O=C(O)C(F)(F)F.O=C(O)C(F)(F)F (stereo not drawn) [GSK1287544],0,74,56,95.7,74,97.9,0,0,0,21,7,0,3,28,0,0,21,10,18,0
Cc1ccc(S(=O)(=O)Nc2ccc(Nc3nccc(Nc4cccc5[nH]ncc45)n3)cc2)cc1 [GSK581271],0,99.8,37,52,0,65,0,0,0,4,5,6,34,5,0,0,44,7,8,0
Cn1cc(-c2ccc3c(c2)CCN3C(=O)Cc2cccc(F)c2)c2c(N)ncnc21 [GSK2603358],0,20,95.5,47,83,10,50,0,0,3,0,4,26,14,67,0,52,34,74,11
C[C@@H]1CC[C@@H](C(=O)Nc2ccccc2)CN1c1cc(-c2ccc3c(N)n[nH]c3c2)nc(N)n1 [GSK2286062],2,4,16,26,0,9,0,0,0,0,24,0,3,0,0,0,16,0,23,6
CN(C)Cc1ccc(-c2ccc3c(Nc4ccc(Oc5ccccn5)cc4)ccnc3c2)o1 [GW567148],0,0,81,51,2,17,91.5,0,0,28,12,1,95.2,0,0,74,0,0,0,0
CN(c1ccc(NC(=O)Nc2cc(C(F)(F)F)ccc2F)cc1)c1ccnc(Nc2ccc(S(N)(=O)=O)cc2)n1 [GW809893],17,90.7,95.7,67,93.3,26,96.7,28,20,78,71,66,76,15,8,25,0,0,38,0
CCCCc1nn2ncccc2c1-c1ccnc(Nc2ccc(N3CCN(C)CC3)cc2)n1 [GW684941],16,96.7,80,82,69,69,81,0,91,0,53,86,69,3,0,57,93.3,25,0,0
Cl.Cl.NCC(NC(=O)c1cc(-c2ccccc2)c(-c2ccnc3[nH]ccc23)s1)c1ccccc1 (stereo not drawn) [GSK1321561],1,33,0,69,46,79,58,4,0,0,38,9,8,0,0,0,72,24,5,0
Nc1ncc(-c2cccnc2)c2scc(-c3ccc4c(c3)CCN4C(=O)Cc3ccccc3)c12 [GSK683281],10,25,70,70,89,16,82,6,0,3,20,0,68,27,0,0,0,0,22,21
O=C(O)C(F)(F)F.O=C(O)C(F)(F)F.O=c1[nH]ccc2nc(N[C@@H]3CCCNC3)nc(Nc3ccc(S(=O)(=O)N4CCOCC4)cc3)c12 [GSK2177277],19,96.8,97.6,100,99.9,100,95.6,0,90.8,98.6,58,0,9,69,69,90.7,90.5,100,99.1,74
O=C(Nc1cccc(-c2nn3ccccc3c2-c2ccnc(Nc3cccc(F)c3)n2)c1)c1c(F)ccc(F)c1Cl [GSK357952],6,0,7,66,19,25,97.2,0,0,0,63,36,69,5,0,42,29,21,12,0
COc1ccc(Nc2nccc(N3CCC(NC(=O)Nc4cccc(OC)c4)C3)n2)cc1 (stereo not drawn) [GSK1379742],13,0,53,10,0,13,37,0,0,12,0,2,10,4,0,0,29,17,0,0
Cn1cc(-c2[nH]c3cc(NC(=O)[C@H](N)C4CCCCC4)cc4c3c2C=NNC4=O)cn1,0,100,99.7,99.3,99.9,100,99.5,19,87,22,13,39,14,31,61,94.2,100,87,90.4,0
Cc1ccc(C(=O)N2CC[C@@H](O)C2)cc1-n1c(C)cc(OCc2ccc(F)cc2F)c(Br)c1=O,0,0,0,0,0,0,70,0,54,0,0,58,20,0,0,0,0,0,17,0
Cl.c1ccc(-c2ccc3c(Nc4ccc5[nH]ccc5c4)ccnc3c2)nc1 [GW440138],0,8,0,1,0,2,70,0,5,26,5,0,28,0,0,0,64,11,0,0
COc1ccc(-c2coc3ccc(-c4nnc(SCc5ccc(OC)c(C(F)(F)F)c5)o4)cc23)cc1,0,21,11,7,11,0,7,20,13,14,29,0,0,0,13,0,0,8,14,3
COc1cc(Nc2ncc3c(C)nc(-c4cc5ccccc5[nH]4)n3n2)cc(OC)c1OC [GW869516],0,0,1,26,26,9,60,22,0,0,25,0,36,0,14,0,0,0,8,0
Nc1ncnc2c1nc(-c1ccccc1)n2-c1ccccc1 [SKF-97293],29,24,47,0,14,4,0,8,17,46,15,6,1,15,27,0,46,6,8,0
